An excerpt weighted towards active compounds, which were near 27% of everything screened.
CYP2C19 activ – cytochrome P450 2C19 (human) activation; recombinant CYP2C19, luciferin-H EGE luminescence; hits give high values; 0 = fully inhibited enzyme, 1 = untreated enzyme; AID 1025; 96,000 tested, under 10 active; P33261; activation factor at 5 µM;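 active = activation factor of at least 2 at 5 µM in the primary screen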;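 also: 0 = wells with 2.5 mM tranylcypromine and 1 = vehicle-only wells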
CYP2C19 inhib – human CYP2C19 inhibition. P33261. AID 778. CYP2C19 Supersomes, luciferin-H EGE luminescence, 30 min. inhibition, % at 5 µM. 21% of 96,000 active;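 active = CYP2C19 inhibition above a set limit at 5 µM in the primary screen, cut at about 50% in these data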;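 also: plate controls were negative control wells for no effect and 2.5 mM tranylcypromine positive control for full effect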
Cav3 T inh – inhibitors of human Cav3.2 T-type calcium channel. O95180. Cav3.2-expressing cells, Fluo-4 calcium fluorescence FDSS; hits give low values. B-score at 10 µM. 4% of 100,000 active. AID 449739;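 active = single-dose well whose peak fluorescence ratio is a statistical outlier from its plate by either plate-standardised score or position-corrected B-score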
CYP2C9 activ – CYP2C9 (human) activation | 1.4% of 96,000 active | activation factor at 5 µM | recombinant CYP2C9, luciferin-H conversion, luminescence; hits give high values; factor 1 = untreated enzyme, 0 = blocked;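 active = activation factor of 2 or more for CYP2C9 at a 5 µM dose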;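 also: 0 = sulfaphenazole-blocked wells and 1 = vehicle-only wells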
CYP2C9 inhib – human CYP2C9 inhibition | CYP2C9 Supersomes, luciferin-H conversion, luminescence | inhibition, % at 5 µM | 20% of 96,000 active | P11712;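 active = blocking of liver enzyme CYP2C9 beyond about 50% at 5 µM, limit read from the data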
* marks the source's active call; other numbers are inactive results; . = not tested or not shown.

SMILES	CYP2C19 activ	CYP2C19 inhib	Cav3 T inh	CYP2C9 activ	CYP2C9 inhib
Cc1ccc(C2/C(=C(/O)c3ccc(Br)cc3)C(=O)C(=O)N2Cc2ccco2)o1 (stereo unspecified)	1.1	-13	-3.7	0.3	72*
O=C(O)C1CC=CCC1C(=O)Nc1ccc2c(c1)OCCO2 (stereo unspecified)	.	.	-2.4	.	.
Cc1ccc(NC(=O)C2CCCN(S(=O)(=O)c3cccs3)C2)cc1 (stereo unspecified)	0.8	19	-0.46	0.7	30
COC(=O)c1ccccc1NC(=O)C1CCCN(S(C)(=O)=O)C1 (stereo unspecified)	0.9	7	0.29	1.3	-30
Cc1ccc2c(COC(=O)c3n[nH]c4ccccc34)cc(=O)oc2c1	0.9	12	-1	0.4	57*
Cc1ccc(-c2nn(-c3ccccc3)cc2CN(Cc2ccccc2)C(=O)c2ccco2)o1	0.7	26	-4*	0.3	70*
N#Cc1c(NC(NC(=O)c2ccco2)C(=O)c2ccccc2)sc2c1CCCC2 (stereo unspecified)	0.8	16	-2.9	0.2	76*
Cc1ccc(S(=O)(=O)NC(=O)COc2ccccc2C(N)=O)cc1	0.9	14	1.2	0.5	49
CCOc1cc(CNCc2cccs2)cc(Br)c1OCC	0.3	73*	-0.76	0.8	17
CC(=O)NC1C(=O)Nc2c1cccc2C(F)(F)F (stereo unspecified)	1	3	0.63	1.1	-12
Cc1cc(NC(=O)c2c(F)cccc2F)n(-c2nc3ccccc3[nH]2)n1	0.7	29	-0.6	0.5	52*
COC(=O)C1=[N+]([O-])OC(C(=O)OC)C1c1c[nH]c2ccccc12 (stereo unspecified)	0.8	21	0.73	0.9	13
O=C(c1cc2ccccc2c(=O)o1)N1CCc2ccccc2C1	0.6	44	.	2.5*	-150
CC(=O)N1CCc2cc(S(=O)(=O)NCCN3CCC(C)CC3)ccc21	0.5	51*	1.1	1	3
CC1CCCCN1CCNC(=O)C1CCN(S(=O)(=O)c2cccc3cccnc23)CC1 (stereo unspecified)	0.8	17	0.46	0.9	8
Cc1ccc(NC(=O)c2nnn(-c3cc(C)cc(C)c3)c2N)cc1	0.8	24	-3.4	1.3	-28
S=c1[nH]nc(Cc2sc(-c3ccccc3)nc2-c2ccccc2)o1	0.9	14	.	0.4	64*
Cc1[nH]n(-c2ccccc2)c(=O)c1N=Nc1nccs1	0.9	7	-3.5	0.4	58*
CC(C)OP(=O)(OC(C)C)C(NC(=O)c1ccc(Br)cc1)c1ccccc1 (stereo unspecified)	0.5	50	-3.5	0.6	41
O=C(NCCCN1CCOCC1)c1onc(CSc2ccccn2)c1C(=O)NCCCN1CCOCC1	.	.	1.7	.	.
O=C(O)c1c(Cl)c(Cl)c(Cl)c(Cl)c1C(=O)N1CCOCC1	0.9	8	-0.014	0.8	19
Cc1ccc(SC(C)C(=O)Nc2ccncc2)cc1 (stereo unspecified)	0	100*	0.025	0	97*
CCOC(=O)N1CCC(N2C(=O)c3ccccc3C2Nc2ccccc2C)CC1 (stereo unspecified)	0.4	65*	-0.23	0.2	80*
COc1cccc(Oc2nnnn2-c2ccccc2)c1	0.4	60*	0.5	0.8	25
CN(C)S(=O)(=O)c1ccc(N2CCCC2)c(C(=O)Nc2ccc(N3CCOCC3)cc2)c1	0.8	22	1.1	0.6	40
SMILES	CYP2C19 activ	CYP2C19 inhib	Cav3 T inh	CYP2C9 activ	CYP2C9 inhib
O=C1C2C(c3ccccc3)CC=CC2[C@H](c2cccc([N+](=O)[O-])c2)N1Cc1ccccc1 (stereo partly specified)	.	.	-1.2	.	.
CC(=O)c1ccc(N2C(=O)NC3(CCCCC3)C2=O)cc1	0.7	26	0.68	1	0
CCC(OC(=O)c1cc2sccc2n1C)C(=O)NCc1ccco1 (stereo unspecified)	0.5	54*	-2	0.3	72*
Cc1ccc(C(C(=O)NC2CCCC2)N2CCCC(C)C2)cc1 (stereo unspecified)	0.5	49	0.39	0.6	40
COc1ccc(S(=O)(=O)NC(CC(=O)NCC2CCCO2)c2ccco2)cc1 (stereo unspecified)	1	4	0.25	1.1	-11
O=C(NCCOc1cccc(Oc2ccccc2)c1)c1cc(-n2cnnc2)ccc1Cl	0.3	69*	-1.8	0.4	56*
O=C1COc2ccc(C(=O)c3ccccc3C(=O)NCc3ccccc3)cc2N1	0.2	75*	-7.2*	0.7	30
Cc1oc(-c2cccc(Cl)c2)nc1CN1CCCC(C(=O)NCc2ccco2)C1 (stereo unspecified)	0.9	15	-1.5	0.8	18
O=C(NCCCn1ccnc1)c1cc(S(=O)(=O)N2CCOCC2)c(Cl)cc1Cl	0.3	72*	0.63	0	96*
CCOC(=O)N1CCC(n2c(SCC(=O)NCc3ccco3)nc3ccsc3c2=O)CC1	0.8	22	-1.8	0.4	63*
COc1ccc(/C=c2/sc3n(c2=O)NC2(c4ccccc4)N(C)C(=O)N(C)C2(c2ccccc2)N=3)cc1 (stereo unspecified)	0.6	40	-0.78	0.4	60*
CCc1ccc(OCc2nnc(SCC(=O)NCc3ccco3)o2)cc1	0.7	32	0.22	1.1	-13
COc1ccc(C2C(C(N)=O)=C(C)Nc3nc(-c4ccccc4Cl)nn32)c(OC)c1 (stereo unspecified)	0.8	24	-0.59	1	3
CSc1nc(Cl)cc(N(CCO)CCO)n1	1	-4	-0.25	1.3	-32
C/C(N)=C(/C#N)C(=O)COC(=O)CC1CCCC1	0.1	88*	.	0.6	41
COc1ccc(C(c2nnnn2C(C)(C)C)N2CCN(C)CC2)cc1OC (stereo unspecified)	1	-4	.	1.1	-6
O=C(C1CCN(S(=O)(=O)Cc2ccccc2)CC1)N1CCN(c2ncccn2)CC1	1	2	0.51	0.8	21
CCOC(=O)N1CCN(C(=O)c2cccc(OC)c2OC)CC1	0.7	28	0.042	1.1	-11
O=C(c1cc2cc([N+](=O)[O-])ccc2oc1=O)N1CCN(c2ncccn2)CC1	1	5	0.53	1.2	-19
COC(=O)c1cccc(COC(=O)c2ccc(N(C)C)cc2)c1	.	.	-0.21	.	.
O=C(COC(=O)c1ccncc1)NCc1ccccc1	0.1	85*	0.36	0.4	65*
Cc1c(CN(C)C(=O)c2sc3cc(Cl)ccc3c2Cl)cnn1C	0.1	93*	0.14	1.3	-34
c1cc(-c2nnc(-c3ccncc3)o2)ccn1	0.3	66*	0.79	0.9	12
Cc1ccc(C)n1NC(=O)c1ccc(O)cc1	1	2	1.2	0.7	32
O=S(=O)(Nc1ccc2c(c1)nc1n2CCN(Cc2ccccc2)C1)c1ccc(F)cc1	0.8	25	.	0.6	39
O=C(/C=C/c1ccccc1)N1CCC[C@H]1CO	.	.	0.12	.	.
Cc1nc(-c2cccc(NS(=O)(=O)c3cccc4ccccc34)c2)cs1	0	98*	-3.6	1.1	-6
O=C1/C(=C/c2cccnc2)Oc2cc(OS(=O)(=O)c3ccccc3)ccc21	0.7	35	-0.58	0.4	56*
CC(=O)Nc1cn(C(C)=O)c(C)n1	1	-1	-0.9	0.8	19
Brc1ccc(-c2noc(CCc3ccccc3)n2)cc1	.	.	0.026	.	.

High-throughput results from PubChem.
